We go through 39 compounds from PubChem BioAssay (NCI).

The structures appear in SMILES notation. About 83,000 compounds went through this panel and 20% of them were active in at least one assay; those are over-represented in the sample as a whole.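 Assay: single dose, 48 h. Readout: percent growth (0 = no net growth; negative = cell death). Active: <10.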 Activity calls are given as the source filed them.

The assay concerns MOLT-4 leukemia. The experiment in a line: NCI-60 one-dose screen, 48 h (100 = growth as untreated, 0 = no growth, -100 = all killed). Conditions: 10 µM unless noted.
For the compound `Cc1ccc2c(NCCCN(C)C)c3c(C)nn(C)c3nc2c1`, the growth was 10.7% (inactive).
For `CCc1ccccc1NC(=O)c1sc2nc3c(cc2c1N)C(=O)CCC3` the value was 24.4% (inactive).
The figure for `C#Cc1nc(Nc2cc(C)[nH]n2)c2ccccc2n1` is -19.8% (active); for `CC(=O)Oc1cc2cnc3c4cc(OC(C)=O)c(OC(C)=O)cc4ccc3c2cc1OC(C)=O` it is -6.19% (active); for `Cc1cc(Nc2nc(-c3cccnc3)nc3ccccc23)n[nH]1` it is 89.5% (inactive).
The figure for `CNC(=S)N/N=C/CSC/C=N/NC(=S)NC` is 48.7% (inactive); for `COc1ccc(CN(c2ccc(C)cc2)C2OC(=O)c3ccccc32)cc1OC` (centres undefined) it is 98.6% (inactive); for `COc1cccc(-n2cc(-c3nc(Nc4cc(C)[nH]n4)c4ccccc4n3)nn2)c1` it is 11% (inactive).
In the case of `COc1cc(OC)c(/C=C/c2cc[n+](C)c3ccccc23)c(OC)c1`, the growth was 3.59% (active).
As to `Cc1nn(-c2nc3ccccc3[nH]2)c2c1C(c1ccc3c(c1)OCO3)CC(=O)N2` (centres undefined), the growth was -48.5% (active).
For `CC1(C)OCC2OC3(C(=O)O)OC(C)(C)OC3C2O1` (centres undefined) the value was 97.9% (inactive).
The figure for `NCc1cn2cc(Cl)sc2n1` is 110% (inactive); for `COc1ccc(/C=N\NC(=O)c2ccncc2)cc1O` it is 95.6% (inactive); for `Nc1cc2nc3ccccc3sc-2cc1=O` it is 61.4% (inactive).
For `N#CC1=C(N)Oc2c(ccc3ccccc23)C1c1cccs1` (centres undefined) the value was 1.98% (active); for `CCOC(=O)c1ccc2c(c1)nc(/C=C/c1ccc(Cl)cc1)n2-c1cc(C(C)(C)C)[nH]n1`, -2.76% (active); for `CCOC(=O)c1nc(Nc2cc(C)[nH]n2)c2ccccc2n1`, 102% (inactive).
For the compound `O=C(Nc1ccc(F)cc1)Nc1ccc(CCO)cc1`, the growth is 102% (inactive).
With `O=[N+]([O-])c1cccc(C2CC(c3ccccc3)=Nc3ccccc3S2)c1` (centres undefined), the growth is 64.2% (inactive).
For `COc1cc(-c2c3sc(=O)[nH]c3nc3c2c(=O)[nH]n3C(C)C)cc2c1OCO2` the value was 104% (inactive); for `O=C(N/N=C/c1ccc(O)cc1O)c1cccnc1`, 3.3% (active); for `CCCCCCCCOC(=O)CC[C@@H](C)[C@H]1CC[C@H]2[C@@H]3[C@H](OC(=O)CCN)C[C@@H]4C[C@H](OC(=O)CCN)CC[C@]4(C)[C@H]3C[C@H](OC(=O)CCN)[C@]12C`, 26.1% (inactive).
The figure for `CCOC(=O)N1CCN(c2nc(Nc3cc(C)[nH]n3)c3ccccc3n2)CC1` is 69.1% (inactive); for `Cc1ccc(C2CC3c4ccccc4C2C2CCCCN32)cc1` (centres undefined) it is 94.8% (inactive).
The figure for `CC#Cc1nc2ccccc2c(=O)[nH]1` is 19.3% (inactive); for `COc1c(C2CC(=O)Nc3c2cnn3Cc2ccco2)cc2c(c1OC)OCO2` (centres undefined) it is 1.51% (active); for `Oc1ccccc1/C=N/Nc1ccc2ccccc2n1` it is 7.34% (active).
As for `Cc1cc(Nc2nc(N3CCN(C)CC3)nc3ccccc23)n[nH]1`, the growth is 69.9% (inactive).
With `COc1cccc2c1C(=O)c1c(O)c3c(c(O)c1C2=O)C[C@@](O)(/C(C)=N/NC(=O)c1ccc(Cl)cc1)C[C@@H]3OC1CC(N)C(O)C(C)O1` (some centres undefined), the growth was -31.3% (active).
Consider `C#Cc1nc2ccccc2c(=O)[nH]1`, for which the growth was -21.4% (active).
For `O=C1Nc2ccc(Br)cc2C12CC(c1ccccc1)=NN2` (centres undefined) the value was 36.3% (inactive).
In the case of `CCCCCCCCCCCCN1CCCC(C)C1` (centres undefined), the growth is 63.9% (inactive).
The figure for `Cc1ccc(NC(=O)c2sc3nc4c(cc3c2N)C(=O)CCC4)cc1C` is 27.6% (inactive).
The figure for `O=C(NC(Cc1ccccc1)C(=O)CCl)OCc1ccccc1` (centres undefined) is 12.2% (inactive); for `COc1c(Cl)cc(Cl)cc1Cl` it is 91.4% (inactive).
On to `COc1cc(C2CC(=O)Nc3c2cnn3Cc2ccco2)cc2c1OCCO2` (centres undefined), for which the growth was 65.6% (inactive).
As to `O=C1Nc2ccccc2/C1=C/C(=N/c1nnc(-c2ccc(Cl)cc2)s1)c1ccccc1`, the growth is -26.4% (active).
For `CC(=O)OCC(=O)C1CCC=CC1OC(C)=O` (centres undefined) the value was 95.9% (inactive); for `c1c2c(cc3c1OCO3)Cc1cc3c(cc1Cc1cc4c(cc1C2)OCO4)OCO3`, 116% (inactive).
